Drawing on PubChem BioAssay (NCI), this text covers growth for 37 compounds.

The panel holds about 83,000 compounds, 20% with a hit somewhere; the sample as a whole holds those more often.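 Method: cells in 96-well plates; compound added at one concentration; 48 h incubation; percent growth measured; values under 10 scored active.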 The source made the active and inactive calls.

The test system of the assay is HL-60(TB) leukemia. Description: NCI-60 one-dose screen, 48 h (100 = growth as untreated, 0 = no growth, -100 = all killed). The note with it: 10 µM unless noted.
For the compound `O=C(O)c1cccc([N+](=O)[O-])c1/C=C/c1ccccc1`, the growth was 97.4% (inactive).

In the case of `O=C(Cc1c(F)cccc1Cl)Nc1ccc(S(=O)(=O)Nc2ncccn2)cc1`, the growth is 120% (inactive).

For the compound `Cc1cc(N2CCCC2)nc(N(CCCNc2ccnc3cc(Cl)ccc23)Cc2ccccn2)n1`, the growth was 23.4% (inactive).

As to `COc1cc(NC(=O)c2cccc(-c3cc(=O)c4c(O)c(OC)c(OC)cc4o3)c2)cc(OC)c1OC`, the growth was 78% (inactive).

For `C=CCn1c(SCC(=O)Nc2ccc(C(=O)/C=C/c3ccc(OC)cc3)cc2)nnc1-c1ccccc1`, the growth was 88.5% (inactive).

On to `CC(=O)NCNC(C)=O`, for which the growth is 113% (inactive).

For the compound `CC[C@@]12C=CCN3CC[C@]4(c5cc(NC(=O)COc6cc(OCC(=O)Nc7cc8c(cc7OC)N(C)[C@H]7[C@@](O)(C(=O)OC)[C@H](OC(C)=O)[C@]9(CC)C=CCN%10CC[C@]87[C@@H]%109)cc7oc(-c8ccccc8)cc(=O)c67)c(OC)cc5N(C)[C@@H]4[C@](O)(C(=O)OC)[C@H]1OC(C)=O)[C@H]32`, the growth is 88.2% (inactive).

With `CC(C)(C)OC(=O)N1Cc2cc3ccccc3nc2C1CO` (configuration not stated), the growth was 92.8% (inactive).

On to `Cc1ccc(-c2cc(-c3ccccc3C)[nH]c(=O)c2C#N)s1`, for which the growth was 80.4% (inactive).

On to `CC12OC(CC(O)C1O)n1c3ccccc3c3c4c(c5c6ccccc6n2c5c31)C(=O)N(CCN1CCOCC1)C4=O` (configuration not stated), for which the growth is 7.54% (active).

`C=CC[N+](C)(C)C`: the growth was 107% (inactive).

With `O=C(/C=C/c1cccc(O)c1)c1cccc(-n2cc(-c3ccc4ccccc4c3)[nH]c2=O)c1`, the growth is -21.5% (active).

For `CNC(=O)c1cc(COc2nnc(Nc3ccc(Cl)cc3)c3ccoc23)ccn1`, the growth is 120% (inactive).

As for `Brc1ccc(-c2nnc3c4[nH]ccc4ncn23)cc1`, the growth is 100% (inactive).

As for `CCN1CCCC1CNC(=O)c1ncc(-c2ccc(C(F)(F)F)cc2)c(NC2CCCCCC2)n1` (configuration not stated), the growth is 65.9% (inactive).

Take `COc1ccc(-c2nc3ccc(-c4nc5ccc(N6CCN(c7ccc(F)cc7)CC6)cc5[nH]4)cc3[nH]2)cc1OC`: the growth is 46.5% (inactive).

With `CCCCCCCCCCCCCCCC[N+]1(C)CCOCC1`, the growth is -59.5% (active).

Regarding `CN1CCN(Cc2ccc(NC(=O)c3cncc(C#Cc4cncc5nccnc45)c3)cc2C(F)(F)F)CC1`, the growth is 1.66% (active).

In the case of `Clc1ncnc2nc[nH]c12`, the growth is 101% (inactive).

As to `CO[C@@H]1[C@H](N(C)C(=O)c2ccccc2)C[C@@H]2O[C@]1(C)n1c3ccccc3c3c4c(c5c6ccccc6n2c5c31)C(=O)NC4=O`, the growth was 78.9% (inactive).

With `COc1cc(/C=C/c2ccnc3ccccc23)cc(OC)c1OC`, the growth was 15.7% (inactive).

`COc1cc(CO)cc2cc3ccccc3nc12`: the growth was 101% (inactive).

Turning to `CCC(CC)(N(CC(=O)O)CC(=O)O)C(CC)(CC)N(CC(=O)O)CC(=O)O`, the growth was 79.1% (inactive).

For `Cc1ccccc1N1C(c2ccccc2)=NNC12C=CC(=O)c1c(O)cccc12` (configuration not stated), the growth was 70.2% (inactive).

`CCCCn1c(NC(C)=O)c(S(=O)(=O)c2ccccc2)c2nc3ccccc3nc21`: the growth was 88.5% (inactive).

As to `COc1ccc2nc(NNC(=O)c3cnccn3)c3cccn3c2c1`, the growth was -27.1% (active).

For `O=Cc1ccc(O)c2ncccc12`, the growth is -69.3% (active).

As to `O=C(/C=C/c1cc(CN2CCOCC2)c(O)c2ncccc12)c1cc(CN2CCOCC2)c(O)c2ncccc12`, the growth is 22% (inactive).

For the compound `COc1cc(C2C3=C(COC3=O)Nc3cc4c(cc32)OCO4)cc2c1OCO2` (configuration not stated), the growth was -8.91% (active).

On to `COc1cccc2c1C(=O)c1c(O)c3c(c(O)c1C2=O)C[C@@](O)(C(=O)CO)C[C@@H]3OC1C[C@H](N)[C@H](O)[C@H](C)O1` (some centres not stated), for which the growth is -26.7% (active).

On to `COc1ccc(-c2ccc(O)c(C(=O)/C=C/c3cc(OC)c(OC)c(OC)c3)c2)cc1`, for which the growth is 54.5% (inactive).

`Cc1c(CN)cc(-c2ccc(Cl)cc2)n1-c1ccccc1`: the growth is 86.9% (inactive).

Regarding `COc1ccc(/C=C(\C#N)c2ccc(OC)cc2)cc1`, the growth is 50.9% (inactive).

On to `CC1CC(O)CC(C)(C)C1` (configuration not stated), for which the growth was 80.8% (inactive).

For `O=C1/C=C/[C@@H](O)[C@@H]2C[C@@H](O)C[C@H]2/C=C/CCC[C@H](C(F)(F)F)O1`, the growth was -32.7% (active).

Take `O=C(O)CCCCSCCCCC(=O)O`: the growth was 97.8% (inactive).

As to `COC(=O)[C@H](Cc1cn(C)cn1)NC(=O)[C@H](Cc1c[nH]c2ccccc12)NC(=O)Nc1cc(C(F)(F)F)cc(C(F)(F)F)c1`, the growth was -54.5% [100 µM] (active).
